# High-throughput results as filed in PubChem.
# This is a sample that favours compounds with a hit; in the whole collection about 1.1% have one here.
# HTR5A ag ctr: activates human HTR5A in OPRM1-OPRD1 agonist counter-screen; P47898; 340,000 tested, 0.61% active; activation, % at 9.3 µM; HTR5A agonist assay, luminescence, cell-based; in the data active = activation mostly above about 9.5%, no sharp cut-off; inactive = mostly below about 7.6%
# Target sequence (P47898 whole entry, looked up): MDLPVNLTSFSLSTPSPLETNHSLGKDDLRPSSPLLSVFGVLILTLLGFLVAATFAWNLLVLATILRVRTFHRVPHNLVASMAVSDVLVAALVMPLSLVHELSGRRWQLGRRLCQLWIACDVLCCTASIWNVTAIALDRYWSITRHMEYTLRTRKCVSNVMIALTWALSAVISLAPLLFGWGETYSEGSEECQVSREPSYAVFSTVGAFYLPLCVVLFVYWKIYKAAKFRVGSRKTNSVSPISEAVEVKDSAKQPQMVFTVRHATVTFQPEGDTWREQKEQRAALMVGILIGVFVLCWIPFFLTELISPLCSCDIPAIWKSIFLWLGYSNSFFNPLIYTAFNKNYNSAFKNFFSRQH
# MOR-DOR inv ag: inverse agonists of human mu-delta opioid receptor heterodimerization | cell-based MOR-DOR heterodimer luminescence, inverse agonism | AID 504357 | inhibition, % at 9.3 µM | 340,000 tested, 0.21% active; in the data active = inhibition above about 22%, passing the limit was not always enough
# OPRM1-OPRD1 ag: agonists of human mu-delta opioid receptor heterodimerization; 340,000 tested, 0.3% active; P35372+P41143; activation, % at 9.3 µM; AID 504326; cells, OPRM1-OPRD1 heterodimerization, luminescence; in the data active = activation above about 18%
# HTR5A inv ctr: counter-screen for OPRM1-OPRD1 inverse agonists: human HTR5A inverse agonism; P47898; HTR5A cell line, luminescence; inhibition, % at 9.3 µM; 340,000 tested, 0.083% active; in the data active = inhibition mostly above about 23%, no sharp cut-off; inactive = mostly below about 18%
# A number is an active result; . = inactive.
SMILES,HTR5A ag ctr,MOR-DOR inv ag,OPRM1-OPRD1 ag,HTR5A inv ctr
NC(=O)c1cc([N+](=O)[O-])ccc1NCc1ccc(O)cc1,.,.,.,.
CN(C)c1ccc(S(=O)(=O)N2CCCCC2)cc1NC(=O)CCNC(=O)c1ccc(Cl)cc1,.,.,.,.
CC(C)c1ccccc1NC(=S)NC1CCN(Cc2ccccc2)CC1,11,.,.,.
COC(=O)c1cc(OC)c(OC)cc1NC(=O)c1ccco1,.,.,.,.
Cc1noc(C)c1Cc1c(Cl)cccc1Cl,.,.,.,.
COc1ccc(Cn2c(=S)[nH]c3cc(C(=O)NCc4cccnc4)ccc3c2=O)cc1,13,.,.,.
COc1ccc(C)cc1NC(=O)CN1CCN(S(=O)(=O)c2ccc(Cl)cc2)CC1,.,.,.,.
COc1cc(/C=N/NC(=O)c2cc(-c3ccc4c(c3)OCO4)n[nH]2)ccc1O,.,.,.,.
O=C(CCNC(=O)c1ccc(Br)cc1)Nc1ccc(S(=O)(=O)N2CCOCC2)cc1,.,.,.,.
O=C(Cn1ncc2c1-c1ccccc1OC2)Nc1cccc(Cl)c1,.,.,.,.
CCN(CCCNC(=O)C1CCN(S(=O)(=O)c2cnc[nH]2)CC1)c1cccc(C)c1,11,.,.,.
COc1ccc(CNC(=O)CCc2nnc3ccc(NCCCN4CCCC4=O)nn23)cc1,.,.,.,.
Cc1cc(NC(=S)N(Cc2ccc(Br)cc2)Cc2ccc(C(=O)O)cc2)ccc1Cl,12,.,.,.
Cc1noc(C)c1NC(=O)N(C)C[C@@H]1Oc2ccc(NC(=O)CCC(F)(F)F)cc2CC(=O)N([C@@H](C)CO)C[C@@H]1C,.,.,.,.
NC(N)=N/N=C/c1ccccc1,.,.,.,.
CC(C)(C)OC(=O)C[C@@H]1C/C=C\C[C@H](CC(=O)N(CCO)Cc2ccccc2)C(=O)N[C@H](Cc2ccccc2)COC1=O,.,.,.,.
CC(C)[C@H](NC(=O)c1ccccc1)C(=O)OCC(=O)Nc1ccc(S(=O)(=O)N2CCOCC2)cc1,.,.,.,.
COC(=O)c1c(NC(=O)CSc2ncn[nH]2)sc(C)c1C,13,.,.,.
O=[N+]([O-])c1ccc(N2CCN(CCO)CC2)cc1Sc1ccccn1,.,.,.,.
COc1ccc(/C=C(/NC(=O)c2ccc(OC)cc2)C(=O)NCCc2c[nH]c3ccccc23)cc1,.,.,.,.
N#Cc1ccc(Nc2nc(-c3ccc(O)cc3O)cs2)cc1C(F)(F)F,13,.,.,.
CCCc1ccc2oc(C(=O)N3CCN(c4cnccn4)CC3)c(C)c2c1,12.7,.,.,.
CC1CCN(S(=O)(=O)c2cn(CC(=O)N3CCN(c4cccc(C(F)(F)F)c4)CC3)cn2)CC1,.,.,.,.
Cc1cc(Cl)ccc1Oc1ncc(CN2CCN(c3ccccc3)CC2)s1,.,.,.,.
NS(=O)(=O)c1ccc(NC(=O)COC(=O)c2cn(-c3ccccc3)nc2-c2ccc(F)cc2)cc1,12,.,.,.
SMILES,HTR5A ag ctr,MOR-DOR inv ag,OPRM1-OPRD1 ag,HTR5A inv ctr
O=C(Nc1ccccc1-c1ccccc1)c1ccc(=O)[nH]n1,.,.,.,.
CC(C)=C(NC(=O)c1ccccc1)C(=O)Nc1cccc(C)c1,.,.,.,.
COc1cccc(-c2nc(NCc3cccnc3)c3ccccc3n2)c1O,11,.,.,.
Cc1ccc(NC(=S)N2CCCCC2)cc1C,.,.,.,.
COc1ccc2ccccc2c1/C=N/NC(=O)c1sc(N)c(C#N)c1C,.,.,24,.
CCN(CC(=O)Nc1ccccc1OC)C(=O)c1ccc(N(C)S(=O)(=O)c2ccc(C)cc2)cc1,.,.,.,.
CCC(CC)NC(=O)c1nn(Cc2ccccc2)c(=O)c2ccccc12,9.8,.,.,.
COc1ccc(NC(=O)c2cccs2)cn1,.,.,.,.
S=c1nc2ccccc2c2nc(-c3ccccc3)[nH]n12,9.2,.,.,.
CSc1ccc(/C=C2\C(=N)N3N=C(CC(=O)N4CCOCC4)SC3=NC2=O)cc1,11.9,.,.,.
COc1cc2c(cc1OC)C(c1ccc(-c3cc(Cl)ccc3Cl)o1)=NCC2,.,.,.,.
CC[C@]12c3[nH]c4cc(-c5ccco5)ccc4c3CCN1C(=O)[C@@H](CC(=O)NCC13CC4CC(CC(C4)C1)C3)C[C@@H]2C(=O)N1CCN(C(=O)C2CC2)CC1,.,.,.,.
Cc1cc(=O)oc2cc(OC(C(=O)O)c3ccccc3)ccc12 (stereo not given),10.7,.,.,.
Cc1cnc(NC(=O)c2cc(-c3ccccc3)nn2-c2ccccc2)s1,.,.,.,.
Oc1ccccc1C=NN1CCCCCC1,.,.,.,.
Cc1cc(/C=C(\C#N)C(=O)NCc2ccco2)c(C)n1-c1ccc(C(=O)O)cc1,.,.,.,.
Cc1cccc(NC(=S)N/N=C/c2ccc(Cl)c([N+](=O)[O-])c2)c1,9.3,.,.,.
CCCC(C(=O)c1ccccc1)n1cncn1 (stereo not given),11,.,.,.
CC(C)CN(Cc1cc(=O)oc2cc(-c3ccccc3)c(O)cc12)CC(C)C,17.3,.,20.1,.
O=C(O)c1ccccc1C(=O)c1cccc2c(Br)cccc12,.,.,.,.
CCC(C)[C@@H](NC(=O)OC(C)(C)C)c1nnc(S(=O)(=O)Cc2cccc(C)c2)o1 (stereo not given in full),14,.,.,.
C=CCN(C(=O)CCC(=O)Nc1cc(C)on1)C(C(=O)NC1CCCC1)c1ccc(C)cc1 (stereo not given),.,.,.,.
CC1CC(C)CN(C(=O)COC(=O)COc2ccc(C#N)cc2)C1 (stereo not given),.,.,.,.
c1ccc2c(c1)Oc1ccccc1S2,13,.,.,.
Cc1ccc(S(=O)(=O)NCC(=O)OCC(=O)c2ccc(S(=O)(=O)N3CCCCC3)cc2)cc1C,.,77.5,.,42.1
SMILES,HTR5A ag ctr,MOR-DOR inv ag,OPRM1-OPRD1 ag,HTR5A inv ctr
Cc1ccc(NC(=O)Cn2c(O)c(N=NS(=O)(=O)c3ccc(C)cc3)c3ccccc32)cc1,.,53,.,.
Cc1cccc2c1-c1sc(C(=O)Nc3cccnc3)cc1CO2,10.8,.,.,.
CCCCN(Cc1ccco1)C(=O)c1cc2c(=O)[nH]c3ccc(C)cc3c2s1,15.9,.,19.7,.
Cc1nc(C)c(C(=O)NNS(=O)(=O)c2ccccc2)s1,10,.,.,.
C/C(=N/NS(=O)(=O)c1ccc(F)cc1)c1ccncc1,11,.,.,.
Cc1ccc(S(=O)(=O)c2c(C)nn(C(C)(C)C)c2OC(=O)c2ccco2)cc1,11.7,.,.,.
CC(=O)Oc1cccc2c1C(=O)C1CC=CC(OC(C)=O)C1C2=O (stereo not given),.,.,.,.
CC1CC(=O)c2c(cc3c(-c4c(O)cc(O)c5c(O)c6c(cc45)OC(C)CC6=O)c(O)cc(O)c3c2O)O1 (stereo not given),17,.,82,.
